Laboratory results published in PubChem BioAssay AID588856 (National Center for Advancing Translational Sciences (NCATS), 2011).
Out of some 410,000 compounds screened, about 3,100 (0.76%) were called active. Where a call stands in place of a potency, no number is given. This is one part of a sample in which actives are shown more often than they occur. Calls come from the whole dose curve; as a rule, active = well fitted cell-killing curve with a large enough effect; inactive = no such curve, though single readings can be large or run the other way.

Assay: qHTS for Inhibitors of TGF-b: Cytotox Counterscreen
Conditions: HepG2 CAGA-GFP viability, ATP luminescence, 18 h; series mostly up to 46.1 µM
In short: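 HepG2 CAGA-GFP cells (1000/well, DMEM with 1% FBS) received compound, then TGF-beta at 500 pg/mL final, and were incubated 18 hours at 37 degrees C. Viability was read by CellTiter-Glo luminescence. Media-only wells were set as complete cell-killing and DMSO as no toxicity.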
Potency is the fitted concentration of half-maximal effect.

Compound	Potency
Cc1cc(C)c(NC(=O)CN2C(=O)c3cccnc3Oc3ccc(Cl)cc32)c(C)c1	inactive
O=C(Cn1nc(Cc2cccnc2)c2ccccc2c1=O)N1CCN(c2ccccc2F)CC1	inactive
CCc1ccc(C(CNc2nc(C(F)(F)F)nc3ccccc23)N(C)C)cc1 (centres undefined)	20 µM (active)
O=C(CSc1oc(-c2ccc(F)cc2)nc1S(=O)(=O)c1ccc(Br)cc1)NC1CCCCC1	inactive
O=C1c2ccccc2C(=O)N1c1ccc(S(=O)(=O)N2CCOCC2)c2ccccc12	inactive
Cc1cccc(CS(=O)(=O)c2ncc(Cl)c(C(=O)Nc3ccc(F)cc3)n2)c1	10 µM (active)
O=C(Nc1ccc2c(c1)OCCO2)C(c1ccc(F)cc1)N1CCCCC1 (centres undefined)	inactive
CCC(C)N(c1ccc(/C=C/c2ccnc3ccccc23)cc1)C(C)CC (centres undefined)	inactive
Cc1ccc(-c2cnc(C(O)c3cc(Cl)cc(Cl)c3)[nH]2)cc1 (centres undefined)	inactive
CC(=O)/C(=N\Nc1ccc(Cl)cc1Cl)Sc1cccc2cccnc12	3.98 µM (active)
Nc1ccc(Nc2ccccc2)cc1	12.6 µM (active)
CCC(C)Cn1c(O)cc2nn(-c3nc4ccccc4s3)c(=O)c-2c1C (centres undefined)	inactive
Cc1cccc(N(Cc2ccccc2)C(=O)c2ccccc2F)c1	inactive
CCc1ccc(NC(=O)C2CCCN2S(=O)(=O)c2ccc3nc(-c4ccccc4)[nH]c3c2)cc1 (centres undefined)	inactive
Nc1ccc(/C=C/c2ccnc3ccccc23)c([N+](=O)[O-])c1	inactive
COc1cc(/C=C/C(=O)O)cc(S(=O)(=O)Nc2ccccc2SC)c1OC	inactive
CN(C)C(CNC(=O)Cc1ccc([N+](=O)[O-])cc1)c1ccccc1 (centres undefined)	inactive
N#Cc1ccc[n+](CC(=O)c2ccc(O)c(O)c2)c1	inactive
OC(CBr)CN1CCCCC1 (centres undefined)	inactive
CCn1c(=O)c2cc(C(=O)NCCc3ccc(Cl)cc3)sc2c2ccccc21	inactive
COc1ccccc1-c1nnc(SCC(N)=O)o1	inactive
Cc1ccc(NC(=O)c2nc(S(=O)(=O)Cc3cccc(C)c3)ncc2Cl)cc1	7.08 µM (active)
O=C1COc2ccc(-c3csc(-c4ccc(Cl)cc4)n3)cc2N1	inactive
CCN(Cc1ccccc1)Cc1c(O)ccc2c(=O)c(-c3ccc(Cl)cc3Cl)coc12	inactive
CC(C)=CCCC1(C)C=Cc2c(ccc3c2[nH]c2cc(O)c(C)cc23)O1 (centres undefined)	15.8 µM (active)
O=c1c2cc(Br)ccc2nc(-c2cccc(Cl)c2)n1O	15.8 µM (active)
COc1ccc(Cn2c(=O)sc3ccccc32)cc1OC	inactive
Cc1nnc(NC(=O)CSc2nccn2-c2cccc(C)c2C)s1	inactive
CCOCCCNC(=S)Nc1ccc2nc(N3CCN(CC)CC3)cc(C)c2c1	inactive
